HCV inh = inhibitors of hepatitis C virus infection. 340,000 compounds, 3.4% hits. Potency, µM (top dose mostly 41.8 µM), for inactives: at the highest dose activity change, negative = inhibition, usual class: inhibitors. Huh7.5.1 HCVcc-Cre infection, luciferase reporter, 44 h. AID 651820; active means well fitted inhibition curve with a large enough effect; inconclusive means small, poorly fitted or top-dose-only effect, or another doubt; inactive means no such curve, though single readings can be large or run the other way; further: potency means the concentration at half of the fitted maximal effect
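Whole-lifecycle infectious HCVcc-Cre system; cells 1,000/well, compound then virus (~0.5 moi) added 4 h after plating, 44 h culture. Luciferase read 15 sec following 15 min substrate incubation, room temp.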
LASV entry inh = inhibitors of Lassa virus binding or cell entry; Lassa virus pseudotype entry inhibition, cell reporter; Potency, µM (titrated, usually from 37.9 µM), for inactives: at the top dose activity change, negative = inhibition, hits mostly inhibitors; 300,000 compounds, 1.2% hits; AID 540256; calls by dose curve; tested in HEK293 cells; further: potency means the concentration at half of the fitted maximal effect; nearly all actives have a fitted effect of over 50% in size
VACV Venus inh = vaccinia inhibition (Venus reporter); Potency, µM (titrated, usually from 36.5 µM), for the others: at the highest dose activity change, negative = inhibition, actives largely listed as inhibitors; AID 720580; 330,000 compounds, 0.46% hits; Vaccinia virus Venus reporter expression, fluorescence; calls by dose curve; tested in A549 cells; further: potency means the concentration at half of the fitted maximal effect; nearly all actives have a fitted effect of over 30% in size
Vaccinia mCherry = inhibitors of vaccinia virus infection (mCherry reporter signal); Vaccinia virus mCherry reporter infection, fluorescence; Potency, µM (doses to about 36.5 µM), for the others: at the highest dose activity change, negative = inhibition, most hits filed as inhibitors; 310,000 compounds, 0.63% hits; AID 720579; calls by dose curve; tested in A549 cells; further: potency means the concentration at half of the fitted maximal effect; nearly all actives have a fitted effect of over 35% in size
MARV entry inh = Marburg virus entry inhibition | AID 540276 | Potency, µM (doses to about 37.8 µM), for inactives: at the highest dose activity change, negative = inhibition, actives largely listed as inhibitors | 300,000 compounds, 1.8% hits | Marburg virus pseudotyped entry inhibition, cell reporter; calls by dose curve; tested in HEK293 cells; further: potency means the concentration at half of the fitted maximal effect
HCMV antiviral = human cytomegalovirus inhibition; HFF cells, HCMV-luciferase reporter, 72 h; hits give low values; activity change, negative = inhibition, % at 57.5 µM; 410,000 compounds, 4.5% hits; in the data active means activity change below about -60%; inconclusive means no clear call, values can overlap the other calls; inactive means above about -39%
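Two-dose cell screen: HFF monolayers treated with compounds and infected with luciferase-expressing HCMV at 1 PFU/cell, 72 h at 37C, then lysed for luciferase measurement.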
Numbers without * were called inactive; [ ] = dose if it differs, or a comment. This is a sample that favours compounds with a hit; in the whole collection about 7.8% have one here. On the % scale 0 is the no-effect control and ±100 the full control effect.

How did Cc1ccc(/C=C2/CNC/C(=C/c3ccc(C)cc3)C2=O)cc1 do in these assays?
HCV inh: 8.91µM*; LASV entry inh: inconclusive; VACV Venus inh: inconclusive; Vaccinia mCherry: inconclusive; MARV entry inh: inconclusive; HCMV antiviral: -29.5

What do the screens show for `O=c1cc(-c2ccccc2)oc2ccccc12`?
HCV inh: inconclusive; VACV Venus inh: -3.6%; Vaccinia mCherry: -2.8%; HCMV antiviral: 19.6

How did CC(=O)OCON[N+]([O-])=NC(C)C do in these assays?
VACV Venus inh: -16.6%; Vaccinia mCherry: -11.1%

What do the screens show for `CCC(C)Nc1sc(S(=O)(=O)CC)nc1S(=O)(=O)c1ccc(C)cc1` (centres undefined)?
LASV entry inh: 14.7%[46.1 µM]; VACV Venus inh: -15.8%; Vaccinia mCherry: -3.4%; MARV entry inh: 12.5%[46.1 µM]; HCMV antiviral: -6.3

How did O=S(=O)(NCCSc1nnnn1-c1ccccc1)c1ccc(F)cc1 do in these assays?
LASV entry inh: -22.9%[46.1 µM]; VACV Venus inh: -7.6%; Vaccinia mCherry: -7.2%; MARV entry inh: -17.3%[46.1 µM]; HCMV antiviral: -60.5*

What do the screens show for `COC(=O)c1ccc(COc2ccccc2/C=N/NS(=O)(=O)c2ccccc2)cc1`?
HCV inh: 10µM*; LASV entry inh: -28.9%; MARV entry inh: 13µM*; HCMV antiviral: -85.6*

What do the screens show for `COc1ccc(-c2ccnc(-n3ncc(C(=O)NCc4cccnc4)c3C3CC3)n2)cc1F`?
VACV Venus inh: -9.2%; Vaccinia mCherry: -27.3%

Results for CC(NC(=O)c1cc(F)ccc1F)c1nnc2n1CCN(Cc1ccco1)CC2 (centres undefined) ?
VACV Venus inh: -0.3%; Vaccinia mCherry: -1.6%

How did COc1ccc(C(=O)NCC(c2ccc(N(C)C)cc2)N2CCOCC2)cc1 (centres undefined) do in these assays?
LASV entry inh: 3.2%[46.1 µM]; VACV Venus inh: 5.8%; Vaccinia mCherry: 6.6%; HCMV antiviral: -76.6*

How did COc1cc(NC(=O)c2ccccc2)c(OC)cc1Cl do in these assays?
HCV inh: inconclusive; LASV entry inh: -0.3%; VACV Venus inh: inconclusive; MARV entry inh: 0.0%; HCMV antiviral: 127.5

How did Oc1ccc(C2=NN(c3ccccc3)C(c3ccc(F)cc3)C2)cc1 (centres undefined) do in these assays?
HCV inh: 10µM*; LASV entry inh: 11.2µM*; VACV Venus inh: inconclusive; Vaccinia mCherry: -29.7%; MARV entry inh: inconclusive; HCMV antiviral: 21.6

How did O=C(C1CCC(CNS(=O)(=O)c2cccs2)CC1)N1CCN(c2ccc(Cl)cc2)CC1 (centres undefined) do in these assays?
HCV inh: 3.55µM*; LASV entry inh: inconclusive; VACV Venus inh: inconclusive; Vaccinia mCherry: inconclusive; HCMV antiviral: -93.0*

Results for CN1CCN(CCCNC(=O)c2ccc3c(=O)n(CCc4ccccc4)c(=O)[nH]c3c2)CC1 ?
HCV inh: -39.1%; LASV entry inh: 0.1%; VACV Venus inh: -9.6%; Vaccinia mCherry: -0.4%; MARV entry inh: inconclusive; HCMV antiviral: -18.6

Results for Cc1cc(C2=CC(=O)C[C@H](c3ccc(F)cc3)C2)ccc1F ?
VACV Venus inh: -17.3%; Vaccinia mCherry: -19.2%; HCMV antiviral: -61.8*

How did COc1cc(/C=N/NC(=O)Cc2ccc(Br)cc2)cc(OC)c1O do in these assays?
HCV inh: inconclusive; VACV Venus inh: 2.6%; Vaccinia mCherry: -11.4%; MARV entry inh: -9.7%[46.1 µM]; HCMV antiviral: -17.5

How did CC(=O)c1ccc(N2CCN(C(=O)CCC(=O)c3cccs3)CC2)cc1 do in these assays?
HCV inh: 10.4%; LASV entry inh: 10.0%; MARV entry inh: 2.9%; HCMV antiviral: -82.4*

Results for CC1CCCN(c2ccc([N+](=O)[O-])cc2C(=O)c2ccccc2)C1 (centres undefined) ?
HCV inh: 12.3%; LASV entry inh: inconclusive; MARV entry inh: inconclusive; HCMV antiviral: -73.6*

Results for Cc1ccc(C(=O)Nc2nc(-c3nnn(-c4cccc(C(F)(F)F)c4)c3C)ns2)cc1 ?
LASV entry inh: 12.3%[46.1 µM]; VACV Venus inh: -7.2%; Vaccinia mCherry: -15.3%; HCMV antiviral: 8.3
